Only some compounds are listed: those with a hit (about 21% of all), similar ones and a draw of the others.
Pf growth 48h: P. falciparum growth inhibition at 48 hours (one generation). P. falciparum luciferase growth in erythrocytes, 48 h. AID 504832. 310,000 compounds, 5.9% hits. Potency, µM (top dose mostly 28.7 µM), actives largely listed as inhibitors
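Cell-based growth assay: transgenic P. falciparum expressing firefly luciferase, cultured in red cells within RPMI 1640 containing 0.5% w/v Albumax, 24 mM bicarbonate and gentamycin. A drop in luciferase activity indicates inhibition.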
Pf growth 96h: P. falciparum growth inhibition at 96 hours; P. falciparum luciferase reporter growth, 96 h; Potency, µM (titrated, usually from 28.7 µM), hits mostly inhibitors; 320,000 compounds, 6.9% hits; AID 504834
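Delayed-death screen, second-generation endpoint: infected erythrocytes, 2% hematocrit, 0.05% parasitemia final; 96 hours at 37 C, 5% CO2; luciferase detection reagent; luminescence decrease equals reduced growth.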
Shiga inhibitor: blocks Shiga toxin action in Vero cells; Vero cells, Shiga toxin protein synthesis inhibition reporter; inhibition, % at 38.7 µM; 290,000 compounds, 9.2% hits; AID 2315; in the data active = inhibition mostly above about 28%, no sharp cut-off; inactive = mostly below about 43%
NS1 inh: influenza NS1 inhibition; AID 2326; 270,000 compounds, 0.4% hits; Potency, µM (series often up to 46.1 µM); calls by dose curve; also: actives are rising curves; nearly all actives have a fitted effect of over 50% in size
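A cell-based growth assay was used: compounds that relieve NS1-induced slow growth of budding yeast raise OD600. Assay medium was yeast nitrogen base with ammonium sulphate and -URA supplement, pH 6.0, with 2% galactose.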
Cycloheximide cs: counter-screen for Shiga toxin inhibitors: cycloheximide protein synthesis inhibition; 300,000 compounds, 12% hits; max response, %; cell reporter, cycloheximide protein synthesis inhibition counterscreen; in the data active = max response mostly above about 13%, no sharp cut-off; inactive = mostly below about 14%; also: read at 38.3 µM for the half of the compounds with a filed dose
Giardia FBPA inh: blocks Giardia fructose-bisphosphate aldolase activity. purified Giardia FBPA. Potency, µM (titrated, usually from 59.6 µM), hits mostly inhibitors. 290,000 compounds, 0.71% hits. AID 2451; also: nearly all actives have a fitted effect of over 55% in size
Target sequence (A8B2U2 whole entry, looked up): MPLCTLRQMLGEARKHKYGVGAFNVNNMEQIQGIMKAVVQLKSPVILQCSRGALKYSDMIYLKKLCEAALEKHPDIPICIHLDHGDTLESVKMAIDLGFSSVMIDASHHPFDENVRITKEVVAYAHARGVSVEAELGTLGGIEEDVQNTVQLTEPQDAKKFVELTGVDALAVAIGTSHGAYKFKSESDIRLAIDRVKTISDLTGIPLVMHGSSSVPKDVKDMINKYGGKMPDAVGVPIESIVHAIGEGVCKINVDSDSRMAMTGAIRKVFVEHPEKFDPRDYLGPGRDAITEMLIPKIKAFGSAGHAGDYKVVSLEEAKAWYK
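Giardia FBPA (40 nM reagent) was preincubated 10 min at RT with compound (up to 57.5 uM final), then substrate plus GAPDH/TPI/NAD/arsenate coupling system with diaphorase/resazurin was added; resorufin fluorescence (525/598 nm) was read after 20 min.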
Of the large screens only hits and unclear results are named; the others gave an inactive call. Unless noted, calls follow the shape of the dose curve; as a rule, active = well fitted curve in the direction sought with a large enough effect; inconclusive = small, poorly fitted or top-dose-only effect, or another doubt; inactive = no such curve, though single readings can be large; an effect the other way counts as inactive or inconclusive.

O=C(c1cccc(Cl)c1)C1CCCN(C(=O)c2ccoc2)C1 (configuration not stated)	Pf growth 96h 10µM
O=C(CCN1CCOCC1)NNC(=O)Nc1cccc([N+](=O)[O-])c1	none
O=[N+]([O-])c1ccc(N2CCN(Cc3ccccc3)CC2)s1	none
CC(c1ccccc1)n1c(N2CCNCC2)nc2c1c(=O)[nH]c(=O)n2C (configuration not stated)	Pf growth 48h 8.28µM
Cc1ccc(C(=O)N/C(=C\c2ccc(-c3cc(Cl)ccc3Cl)o2)C(=O)NCc2cccnc2)cc1	Pf growth 96h inconclusive
COc1ccccc1CN1CCN(C(=O)c2ccco2)CC1	Giardia FBPA inh inconclusive
CC1CCc2c(sc(NC(=O)c3ccc(Cn4cc([N+](=O)[O-])cn4)o3)c2C#N)C1 (configuration not stated)	none
Cc1cc(C(=O)Nc2cccc(C)c2C)n(-c2ccccc2)n1	Shiga inhibitor 51, Cycloheximide cs 24
CC(=O)c1cccc(Nc2cc(C)nc3c(C)cc(C)cc23)c1	Pf growth 48h 9.3µM, Pf growth 96h inconclusive
COc1cc(/C=C(\C#N)c2nc3ccccc3n2C)cc(OC)c1O	Pf growth 96h inconclusive, Giardia FBPA inh inconclusive (no result: NS1 inh)
CC(=O)c1cnc(N(C)C)s1	Pf growth 96h 13.1µM
O=C(/C=C/c1ccc2c(c1)OCO2)Nc1c(C(=O)O)[nH]c2ccccc12	Shiga inhibitor 54.7, Cycloheximide cs 50.5
O=C(Nc1ccn(Cc2ccccc2)n1)c1ccc(F)cc1	Shiga inhibitor 85.0, Cycloheximide cs 45.0
CC(C)CCNC(=O)c1ccc(-c2ccccc2)cc1	Shiga inhibitor 84, Cycloheximide cs 36
COC(=O)c1c(NC(=O)C2COc3ccccc3O2)sc2c1CCN(C(C)=O)C2 (configuration not stated)	Pf growth 48h inconclusive, Pf growth 96h inconclusive
Cc1nc2c(=O)n(-c3ccc(F)c(Cl)c3)nc(C)c2s1	Pf growth 48h inconclusive
CC1CCC(NC(=O)CCS(=O)(=O)c2ccc3c(c2)CC(C)N3C(=O)C2CC2)CC1 (configuration not stated)	Pf growth 48h inconclusive
CCCN(CCC)Cc1c(C(=O)N/N=C/CCc2ccccc2)nnn1-c1nonc1N	Pf growth 96h 9.3µM
COc1ccc(OCCSc2nc3ccccc3n2CC(=O)O)cc1	NS1 inh inconclusive (no result: Pf growth 96h)
O=c1c2sccc2nc(SCc2cc(=O)n3cc(Br)ccc3n2)n1Cc1ccccn1	Pf growth 96h inconclusive, Shiga inhibitor 93, Cycloheximide cs 26, Giardia FBPA inh inconclusive (no result: NS1 inh)
COc1cccc(C(=O)Nc2c3c(nn2-c2ccc(Cl)cc2)CS(=O)(=O)C3)c1OC	Pf growth 48h inconclusive
COc1ccc2c(c1OC)C(=O)OC2Nc1nc(-c2ccc([N+](=O)[O-])cc2)cs1 (configuration not stated)	Shiga inhibitor 56, Cycloheximide cs 16
O=S(=O)(NCCc1cccs1)c1ccc(Br)cc1	none
CC(=O)N[C@@H](CSC(=O)[C@]1([C@@H](O)C(C)C)NC(=O)[C@H](C)[C@@H]1O)C(=O)O	Shiga inhibitor active, Cycloheximide cs 85 (no result: Pf growth 48h, Pf growth 96h, NS1 inh)
COC(=O)c1cnn(-c2ccc(C(=O)Nc3ccc(C(C)=O)cc3)cc2)c1N	Pf growth 48h 5.22µM, Pf growth 96h inconclusive (no result: Shiga inhibitor, NS1 inh, Cycloheximide cs, Giardia FBPA inh)
Nc1c(-c2cccs2)cnc2c(-c3ccc(F)cc3)cnn12	Shiga inhibitor 118, Cycloheximide cs 43
CN(Cc1cccs1)C(=O)Cn1cnc2ccccc2c1=O	none
O=C(Nc1nc(-c2ccc(S(=O)(=O)N3CCCCCC3)cc2)cs1)c1ccccc1	none (no result: Pf growth 48h)
COc1ccc2c(c1OC)C(=O)OC2Nc1nc(-c2cc3cc(Br)ccc3oc2=O)cs1 (configuration not stated)	Shiga inhibitor 80, Cycloheximide cs 37
Cc1cc(C)cc(N2CC(C(=O)NC3CCCCC3)CC2=O)c1 (configuration not stated)	Pf growth 96h inconclusive
COc1ccccc1NC(=O)Nc1ccnn1C1CCN(C(=O)c2cccnc2)CC1	Pf growth 96h inconclusive (no result: Giardia FBPA inh)
COc1ccc(CCNC2CC(=O)N(CCc3ccccc3)C2=O)cc1 (configuration not stated)	none (no result: Pf growth 96h)
COC(=O)CN1C(=O)C(O)(CC(=O)c2ccc(C)cc2)c2ccccc21 (configuration not stated)	Pf growth 96h inconclusive
O=C(Nc1ccnn1C1CCN(C(=O)c2c(F)cccc2F)CC1)C1CC1	none
COc1ccc(N2CCN(C(=O)C3Cc4ccccc4CN3C(=O)c3ccccc3)CC2)cc1 (configuration not stated)	Pf growth 48h inconclusive, Pf growth 96h inconclusive, Shiga inhibitor 71, Cycloheximide cs 61 (no result: NS1 inh)
CC[C@H](C)[C@H](NC(=O)[C@H](CC(C)C)NC(=O)[C@H](CC(N)=O)NC(=O)[C@@H](NC(=O)[C@@H](N)Cc1ccc(O)cc1)[C@@H](C)CC)C(=O)N[C@@H](Cc1ccc(O)cc1)C(=O)N[C@@H](CCCN=C(N)N)C(=O)N[C@@H](CC(C)C)C(=O)N[C@@H](CCCN=C(N)N)C(=O)N[C@@H](Cc1ccc(O)cc1)C(N)=O	none (no result: Pf growth 48h, Pf growth 96h, NS1 inh)
CSc1nsc(N/N=C/c2ccc3c(c2)OCO3)c1C#N	Shiga inhibitor 84, Cycloheximide cs 41 (no result: NS1 inh)
O=C(Nc1sc2c(c1C(=O)O)CCC2)C(=O)N1CCOCC1	Pf growth 96h inconclusive (no result: Giardia FBPA inh)
C[C@H]1C(=O)N(S(=O)(=O)c2ccc([N+](=O)[O-])cc2)[C@H]1c1ccc(F)cc1	none (no result: Pf growth 48h, Pf growth 96h, NS1 inh)
OCC(O)/C=N/Nc1nc2ccccc2s1 (configuration not stated)	Pf growth 96h inconclusive, Shiga inhibitor 48 (no result: NS1 inh)
CN(Cc1ccccc1)CC(O)COc1ccc(CNCc2ccc(Cl)s2)cc1 (configuration not stated)	Pf growth 48h 5.9µM, Pf growth 96h inconclusive
CN(CC(=O)Nc1c(Cl)cccc1Cl)C(=O)c1cccc(-n2cccc2)c1	Pf growth 96h inconclusive (no result: Shiga inhibitor, NS1 inh, Cycloheximide cs, Giardia FBPA inh)
COc1ccc(N/C(=N/c2nc(C)cc(C)n2)NC(=O)c2ccccc2)cc1	none
O=C(CN1CCN(c2ccccn2)CC1)Nc1ccc(F)cc1F	Shiga inhibitor 50, Cycloheximide cs 20
COc1ccc2c(c1)c(C(=O)N/N=C/c1ccc(OC)c(OC)c1)c(C)n2C	Pf growth 96h 15µM
FC(F)(F)c1ccccc1-c1ccc2ncnc(NCc3cccnc3)c2c1	none (no result: Pf growth 48h, Pf growth 96h, Shiga inhibitor, NS1 inh, Cycloheximide cs)
O=C(N/N=C/c1ccco1)c1ccc(NC(=O)c2ccc(Cl)cc2)cc1	none
CC(C)(C)OC(=O)CC[C@@H](C(=O)N1CCN(C(=O)OC(C)(C)C)CC1)n1cc(C(Cc2ccc(O)cc2)NC(=O)OC(C)(C)C)nn1 (some centres not stated)	Pf growth 48h inconclusive, Pf growth 96h 4.65µM
COc1cc(NC(=O)COC(=O)Cn2cnc3c2c(=O)n(C)c(=O)n3C)cc(OC)c1	none (no result: Shiga inhibitor, NS1 inh, Cycloheximide cs, Giardia FBPA inh)
CCOC(=O)c1cc(-c2ccccc2)nc2ccc(C)cc12	Pf growth 96h inconclusive
CCn1c(CNC(=O)c2ccccc2Br)nnc1SCC(=O)Nc1nncs1	Pf growth 96h inconclusive, Giardia FBPA inh inconclusive
COc1ccc(C)cc1Nc1nc(N)c2cc(OC)c(OC)cc2n1	Pf growth 48h 1µM
COc1ccc2[nH]cc(C(=O)CN3CCN(C/C=C/c4ccccc4)CC3)c2c1	Pf growth 48h 11.7µM, Pf growth 96h 10.4µM
CCOC(=O)C1CCN(S(=O)(=O)c2ccc3[nH]c(=O)ccc3c2)CC1	none
Cc1nc2c(n1C1CCCCC1)C(=O)c1ccccc1C2=O	Pf growth 48h 1.9µM, Pf growth 96h 1.3µM (no result: Giardia FBPA inh)
COCCC(C(=O)Oc1c(C(C)(C)C)cc(C)cc1C(C)(C)C)c1ccccc1 (configuration not stated)	Pf growth 48h 8.3µM, Pf growth 96h 5.2µM (no result: Shiga inhibitor, NS1 inh, Cycloheximide cs, Giardia FBPA inh)

High-throughput results deposited in PubChem BioAssay by National Center for Advancing Translational Sciences (NCATS).
